Measurements: PubChem BioAssay AID493200 (National Center for Advancing Translational Sciences (NCATS), 2011)
Records with an inconclusive call do not appear. Activity calls are given as the source filed them. The call rests on the fitted dose curve; in most records, active means well fitted activation curve with a large enough effect; inconclusive means small, poorly fitted or top-dose-only effect; inactive means no such curve, though single readings can be large or run the other way.

Assay: qHTS Assay for Rab9 Promoter Activators: Initial hit validation from the primary screen; on activation: % of control where 0% means no effect
Conditions: Huh7 Rab9 promoter luciferase reporter, 24 h; series mostly up to 46.1 µM; activation: at the top concentration
Excerpt: NIH Chemical Genomics Center [NCGC] NIH Molecular Libraries Probe Production centers Network [MLPCN] MLPCN Grant: MH089537-01 Assay Submitter (PI): Yiannis A. Ioannou NCGC Assay Overview: Niemann Pick Type C (NPC) is a rare neurodegenerative lipidosis that is characterized by lipid storage in the endosomal/lysosomal system. Treatment modalities for this devastating disease are currently non-existent due to the severe obstacles associated with accessing the central nervous system with proteins or genes (Ioannou, 2000). We have developed a new paradigm, termed "Orphan Receptor Bypass Therapy" (ORByT), to address these disorders. This paradigm posits the existence of endogenous "suppressor" proteins whose expression can dramatically improve LSD pathogenesis. The goal is the identification/discovery of small chemical compounds that can modulate the expression of these proteins and provide a new treatment modality for these devastating disorders. One such protein whose overexpression reverses aspects of the NPC phenotype is Rab9. We have developed and optimized a cell based luciferase reporter assay in 1536 well format for the identification of up-regulators of the Rab9 promoter. This assay presents data on the validation of hits from the primary screen.
The Rab9 promoter is cloned in front of the luciferase reporter gene, therefore […] promoter activation results in luciferase expression. Frozen stock of the Rab9 promoter transfected Huh7 cells were obtained from the laboratory of Dr. Yiannis Ioannou (The Mount Sinai School of Medicine, New York, NY). Cells were propagated and maintained at NCGC in medium containing RPMI-1640 supplemented with 10% FBS, 2mM L-glutamine, and 50ug/ml penicillin/streptomycin. Cells were harvested in and plated for assays in OP-MEM I reduced-serum medium supplemented with 10% FBS. The Amplite luciferase reporter gene assay kit was purchased from ABD Bioquest and prepared/stored according to manufacturers recommendations. qHTS Assay Setup: 1.Dispensed 5ul of Huh7 cells stably expressing Rab9-luciferase at a density of 1500 cells per well 1536-well plates. 2.Incubate cells at 37C, 5% CO2, and 95% humidity for 2 hours. 3.Transferred 23nl per well of compound in DMSO solution. 4.Incubated at 37C, 5% CO2, and 95% humidity for 24 hours. 5.Dispensed 3ul per well of Amplite reagent(ABD Bioquest) per well. 6.Incubate at ambient for 10 minutes. 7.Read using the luminescence protocol on the ViewLux plate reader (Perkin Elmer).
Potency means the concentration at half of the fitted maximal effect.

Compound | activation | Potency
CC(Sc1ncnc2c1cnn2-c1ccccc1)C(=O)Nc1ccc(N2CCOCC2)cc1 (stereo not given) | 8.63% (inactive) | 
Brc1ccccc1-c1nnc(CSc2nnc3sc4ccccc4n23)o1 | 11.5% (inactive) | 
Cc1cc(C)c2c(N)c(C(=O)Nc3ccc([N+](=O)[O-])cc3)sc2n1 |  | 0.499 µM (active)
Cc1nc(SCC(=O)NC(=O)NC(C)(C)C)nc(C)c1C | -2.54% (inactive) | 
COc1ccc(/C=C\c2onc(C)c2S(=O)(=O)N2CCC(C(=O)NCCC(C)C)CC2)cc1 | -9.91% (inactive) | 
CC(=O)Nc1nnc(SCC(=O)NCCOc2ccccc2)s1 | -3.72% (inactive) | 
COc1ccc(-c2csc(N(CCCN(C)C)C(=O)c3ccccc3C)n2)cc1 | -38% (inactive) | 
COc1ccccc1NC(=S)NCc1ccc(Cl)cc1 | -1.84% (inactive) | 
Cc1ccc2nc(Nc3ccc(Cl)cc3)c3nncn3c2c1 | -3.26% (inactive) | 
O=C(c1cccc(Oc2ccc([N+](=O)[O-])cc2)c1)N1CCOCC1 | -14.3% (inactive) | 
COc1ccc(-c2csc(Nc3ncccn3)n2)cc1C |  | 0.281 µM (active)
NNC(=O)c1cccc(S(=O)(=O)Nc2cc(Cl)ccc2Cl)c1 | -1.11% (inactive) | 
COC(=O)CSc1nc2cc3c(cc2cc1C#N)OCO3 |  | 0.353 µM (active)
NC(=O)C(=O)NN=C1C2CC3CC(C2)CC1C3 | 0% (inactive) | 
Cc1ccc(C#N)c(SCC(=O)Nc2nccs2)n1 |  | 0.791 µM (active)
CCOC(=O)C1(Cc2cccc(Cl)c2)CCCN(C(=O)CCSC)C1 (stereo not given) | 7.51% (inactive) | 
O=C(N/N=C/c1ccc(-c2ccc(Br)cc2)o1)c1ccc2c(c1)OCO2 | 3.2% (inactive) | 
CC1CCCN(S(=O)(=O)c2ccc(C(=O)Nc3nnc(-c4ccncc4)o3)cc2)C1 (stereo not given) | -34.8% (inactive) | 
COc1ccccc1N(C(=O)c1snc(C(N)=O)c1N)C(C(=O)NC1CCCCC1)c1cccc(OC)c1OC (stereo not given) | -25.6% (inactive) | 
Cc1ccc(C2C3=C(CC(C)(C)CC3=O)N(CCN3CCOCC3)C3=C2C(=O)CC(C)(C)C3)cc1 | -2.96% (inactive) | 

Compound | activation | Potency
Cc1ccc(N=Cc2sc(O)c3ccccc23)c(C)c1 |  | 2.23 µM (active)
CC(=O)NC(CCCN1C(=O)c2ccccc2C1=O)c1nnn(C)n1 (stereo not given) | 1.74% (inactive) | 
COCCNC(=O)Cn1nc(-c2ccccc2)c2ccccc2c1=O | 0.448% (inactive) | 
N#C/C(=N\Nc1ccc(Cl)cc1)C(=N)N1CCCCC1 |  | 0.223 µM (active)
CNC(=O)Cn1nc(C)c2ccccc2c1=O | -1.21% (inactive) | 
CCCN(CCC)CCCNC(=O)c1cc2cc3ccc(Cl)cc3nc2o1 | -13% (inactive) | 
Nc1ccccc1C(=O)N/N=C1/C2CN3CCN(C2)CC1(Cc1ccccc1)C3 | 1.41% (inactive) | 
CCC(=O)NC(=S)Nc1ccc(N2CCOCC2)cc1 |  | 39.7 µM (active)
Cc1ccc(C)c(Nc2cc(C)nc3ncnn23)c1 | -2.73% (inactive) | 
COc1ccc(NC(=O)Nc2ccc(Cc3ccncc3)cc2)cc1OC | -23.6% (inactive) | 
Cc1noc(/C=C/N(C)C)c1S(=O)(=O)N1CCCC(C(=O)N2CCCCC2)C1 (stereo not given) | -1.37% (inactive) | 
Cc1c(C(O)CN2CCN(Cc3ccc4c(c3)OCO4)CC2)c2ccccc2n1C (stereo not given) | -2.51% (inactive) | 
Cn1c(SCc2ccccc2)nnc1-c1cnccn1 |  | 14.1 µM (active)
O=CN1CCN(C(=O)c2ccccc2Cl)CC1 | 1.05% (inactive) | 
Cc1ccc(S(=O)(=O)N2CCN(c3cnn(C)c(=O)c3Cl)CC2)cc1 | -7.24% (inactive) | 
CC1(C)CC(=O)c2c(O)c(-c3ccccc3)c(=O)n(-c3ccccc3)c2C1 | -6.27% (inactive) | 
CCCc1cc(C(=O)Nc2ccccc2SC)no1 |  | 25 µM (active)
Cc1ccccc1NC(=O)Cc1nc(COC(=O)CC(C)c2ccccc2)cs1 (stereo not given) | -3% (inactive) | 
Fc1ccc(-c2nc3nc4ccccc4nc3n2Cc2ccco2)cc1 | 12% (inactive) | 
Cc1nc(-c2ccccn2)sc1C(=O)Nc1ccc(F)cc1F |  | 9.96 µM (active)
